One may read the AC50 as the concentration at which the activity in the assay is half-maximal.

“And” between values parts separate entries of the source, which are not always exact repeats. Equal entries are not always repeated. Results filed as inconclusive are left out. Some compounds were tested as several samples or in several runs, with calls that do not always agree. The source made the active and inactive calls. The calls were made as follows: active = hit-call score of the fitted dose curve at least 0.9, where 1 is the maximum; inconclusive = response in the unintended direction; inactive = score below 0.9.

For 30 compounds, outcome and AC50 results are on record in PubChem BioAssay (EPA / NIEHS).

Chain of Estrogen receptor beta (Homo sapiens) (Q92731 whole entry, looked up, the tested form may be a part): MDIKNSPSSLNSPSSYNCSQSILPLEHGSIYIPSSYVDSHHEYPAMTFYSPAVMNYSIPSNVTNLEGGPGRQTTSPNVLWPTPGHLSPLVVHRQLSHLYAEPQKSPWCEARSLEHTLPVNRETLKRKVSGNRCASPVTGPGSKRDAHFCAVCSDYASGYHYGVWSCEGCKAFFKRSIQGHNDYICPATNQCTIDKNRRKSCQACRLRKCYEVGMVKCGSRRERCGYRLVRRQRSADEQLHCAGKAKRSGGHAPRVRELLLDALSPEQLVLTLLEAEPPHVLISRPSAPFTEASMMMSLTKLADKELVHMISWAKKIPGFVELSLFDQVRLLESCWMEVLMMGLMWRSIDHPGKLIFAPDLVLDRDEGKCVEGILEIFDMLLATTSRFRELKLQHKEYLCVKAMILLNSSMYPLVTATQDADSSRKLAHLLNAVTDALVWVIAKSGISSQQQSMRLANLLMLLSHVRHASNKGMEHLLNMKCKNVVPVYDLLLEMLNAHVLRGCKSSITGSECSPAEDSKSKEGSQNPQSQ

This assay addresses Estrogen receptor beta (Homo sapiens) (UniProt Q92731). Description: OT_ER_ERbERb_0480: Odyssey Thera (OT) 8-hour HEK293T Protein-Complementation Assay for Estrogen Receptor-beta/-beta Homodimer (AID 2283357).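 Also: active means signal gain over DMSO baseline.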 An outline of the steps:
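Cells (HEK293T, stable ER-beta LBD PCA pair) are treated 8 hours, fixed and Draq5-stained; signal is fluorescence intensity increase relative to vehicle, fitted in the gain direction.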
As for `Cc1ccc([N+](=O)[O-])cc1C`, the call was inactive.
For `O=C(O)CF`, the outcome was inactive.
Still for that read-out and setting: in the case of `O=C(O)C1C(C(=O)O)C2(Cl)C(Cl)=C(Cl)C1(Cl)C2(Cl)Cl` (stereo unspecified) it was “inactive”; in that of `O=S1(=O)OCC2C(CO1)C1(Cl)C(Cl)=C(Cl)C2(Cl)C1(Cl)Cl` (stereo unspecified), “inactive”.
With `O=S(=O)(c1ccc(O)cc1)c1ccc(O)cc1`, the concentration at half-maximal activity (AC50) was 31.2 µM (active).
Consider `CCCCCCCc1ccc(O)cc1`, for which the AC50 was 12.2 µM (active) and 13.3 µM (active) and 12.3 µM (active); the result was inactive.
`c1nc[nH]n1`: the result was inactive.
For `O=[N+]([O-])c1ccccc1`, the compound was classed as inactive.
The same measure, in the same setting: in the case of `COC(N)=O` it was “inactive”; in that of `CCCN(CCC)c1c([N+](=O)[O-])cc(C(C)C)cc1[N+](=O)[O-]`, “inactive”; in that of `CCOc1ccc(C(C)(C)COCc2cccc(Oc3ccccc3)c2)cc1`, “inactive”.
The same measure, in the same setting: next, `CC(Cl)(Cl)C(=O)O`: “inactive”.
Same read-out and setting: next, `Cc1ccc(N)cc1N`: “inactive”; `Cc1ccc(O)cc1C`: “inactive”; `c1cc2c3c(cccc3c1)CC2`: “inactive”.
In the case of `CC(Cc1ccc(OCC(=O)O)cc1)NCC(O)c1csc(C(F)(F)F)n1` (stereo unspecified), the result was inactive.
The same measure, in the same setting: in the case of `CC(C)(C)OOC(C)(C)C` it was “inactive”.
Still for that read-out and setting: in the case of `CCCCc1ccccc1` it was “inactive”; in that of `ClC(Cl)(Cl)c1ccccc1`, “inactive”.
As to `c1ccc(OP(Oc2ccccc2)Oc2ccccc2)cc1`, the result was inactive.
In the case of `CCNc1nc(Cl)nc(NC(C)(C)C)n1`, the result was inactive.
The same measure, in the same setting: next, `CCC1(c2ccccc2)C(=O)N=C(O)NC1=O` (stereo unspecified): “inactive”; `CC1(C)CN=C(NN=C(/C=C/c2ccc(C(F)(F)F)cc2)/C=C/c2ccc(C(F)(F)F)cc2)NC1`: “inactive”.
With `FC(F)(F)c1ccc(Cl)cc1`, the result was inactive.
As for `Nc1ccc2ccccc2c1`, the outcome was inactive.
The same measure, in the same setting: in the case of `CCOC(=O)c1ccccc1N` it was “inactive”; in that of `O=c1ssc(Cl)c1Cl`, “inactive”; in that of `CCCCC(CC)COP(=O)(Oc1ccccc1)Oc1ccccc1` (stereo unspecified), “inactive”.
As for `COCCOCCO`, the compound was called inactive.
Turning to `O=P1(N(CCCl)CCCl)NCCCO1` (stereo unspecified), the outcome was inactive.
